According to the supplement of paper PMC10515830:
Counter-ions that a name gives are not always drawn.

Experiments:
Settings in all cases: 10 µM; exposure time 6 h
[1] = system: Danio rerio larvae (5 dpf); experiment: difference in excitability vs DMSO (percentage points); higher = more excitable than DMSO
Outline: (§1)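 Wild-type zebrafish larvae at 5 dpf were kept in 96-well plates and exposed for 6 h to 100 µL egg water holding library compound at a final concentration of 10 µM. From 3 h into exposure, the plates were held at 28.5 ℃ and photographed every 6 s through a 3-h programme of moving lines and 100 ms, 400Hz tones. Each behaviour was scored by Z-LaP Tracker, a DeepLabCut model, and averaged over 48 larvae per compound. Every value gives the compound mean minus the vehicle control mean, in percentage points.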

[2] = system: Danio rerio larvae (5 dpf); experiment: difference in startle response vs DMSO (percentage points); higher = stronger startle than DMSO
Outline: as §1

[3] = system: Danio rerio larvae (5 dpf); experiment: difference in activity during first hour vs DMSO (percentage points); higher = more activity than DMSO
Outline: as §1

[4] = system: Danio rerio larvae (5 dpf); experiment: difference in habituation to acoustic stimuli vs DMSO (percentage points); higher = more habituation than DMSO
Outline: as §1

[5] = system: Danio rerio larvae (5 dpf); experiment: difference in combined optomotor response to red, green and blue moving lines vs DMSO (percentage points); higher = stronger optomotor response than DMSO
Outline: as §1

| Compound | difference in excitability [1] | difference in startle response [2] | difference in activity during first hour [3] | difference in habituation to acoustic stimuli [4] | difference [5] |
| --- | --- | --- | --- | --- | --- |
| Nc1nc2ccc(OC(F)(F)F)cc2s1 [Riluzole (hydrochloride)] | 12.7 | -2.33 | 7.76 | 3.2 | 11.9 |
| Cc1cnc(C(=O)NCCc2ccc(S(=O)(=O)NC(=O)NC3CCCCC3)cc2)cn1 [Glipizide] | 0.585 | 1.17 | -9.11 | 5.88 | 8.81 |
| COc1cc(CNC(=O)CCCC/C=C/C(C)C)ccc1O [Capsaicin] | 12.5 | 8.06 | -6.37 | -0.624 | 5.27 |
| CC1COc2c(N3CCN(C)CC3)c(F)cc3c(=O)c(C(=O)O)cn1c23 (stereo not given) [Ofloxacin] | 5.76 | 3.75 | 9.1 | -0.318 | 1.41 |
| C[C@H](Cn1cnc2c(N)ncnc21)OCP(=O)(O)O [Tenofovir] | -6.21 | 0.269 | 0.971 | -2.1 | 5.37 |
| CCCCC[C@H](O)/C=C/[C@@H]1[C@H]2C/C(=C/CCCC(=O)O)O[C@H]2C[C@H]1O [Prostaglandin I2 (sodium salt)] | 0.101 | 3.79 | 11.9 | 1.5 | 4.02 |
| NS(=O)(=O)c1cc2c(cc1Cl)N=CNS2(=O)=O [Chlorothiazide] | -0.0236 | -3.29 | 3.22 | 6.65 | -5.74 |
| C=C1/C(=C\C=C2/CCC[C@]3(C)[C@@H]([C@H](C)CCCC(C)(C)O)CC[C@@H]23)C[C@@H](O)C[C@@H]1O [Calcitriol] | 7.32 | -3.08 | -9.65 | 5.79 | -3.39 |
| CN1CCC[C@H]1c1cccnc1 (racemic) [(±)-Nicotine] | 9.04 | -8.45 | 50 | -10.6 | -14.9 |
| O=C1NC(c2ccccc2)(c2ccccc2)C(=O)N1COP(=O)(O)O [Fosphenytoin (sodium salt)] | 1.33 | 6.03 | -3.5 | 3.61 | 0.0516 |
| CC(=O)N[C@H]1[C@H]([C@H](O)[C@H](O)CO)OC(C(=O)O)=C[C@@H]1NC(=N)N [Zanamivir] | 1.36 | -2.53 | -16.7 | 1.69 | -6.11 |
| CC(C)[C@H](N)C(=O)OCCOCn1cnc2c(=O)[nH]c(N)nc21 [L-Valacyclovir (hydrochloride)] | 6.67 | 6.55 | 5.61 | -8.71 | -5.74 |
| CC(=O)S[C@@H]1CC2=CC(=O)CC[C@]2(C)[C@H]2CC[C@@]3(C)[C@@H](CC[C@@]34CCC(=O)O4)[C@H]12 [Spironolactone] | 2.95 | -1.12 | 0.438 | -0.129 | -0.69 |
| COc1ccc2cc(CCC(C)=O)ccc2c1 [Nabumetone] | 0.732 | -0.884 | 1.19 | -1.53 | 0.192 |
| CC(C)C[C@H](NC(=O)CNC(=O)c1cc(Cl)ccc1Cl)B1OC(=O)C(CC(=O)O)(CC(=O)O)O1 | -1.67 | 1.83 | 2.45 | 4.21 | 5.88 |
| CCCc1c2oc(C(=O)O)cc(=O)c2cc2c(=O)cc(C(=O)O)n(CC)c12 [Nedocromil (sodium salt)] | -1.27 | 3.78 | -6.98 | 7.47 | -2.49 |
| Cc1c(OCC(F)(F)F)ccnc1C[S@@+]([O-])c1nc2ccccc2[nH]1 [(R)-Lansoprazole] | 7.16 | 4.39 | 7.03 | -1.38 | 1.12 |
| O=C1CCCC(=O)C1C(=O)c1ccc(C(F)(F)F)cc1[N+](=O)[O-] [Nitisinone] | -4.15 | -6.23 | 19.7 | -0.151 | 0.618 |
| CCC(C)n1ncn(-c2ccc(N3CCN(c4ccc(OCC5COC(Cn6cncn6)(c6ccc(Cl)cc6Cl)O5)cc4)CC3)cc2)c1=O (stereo not given) [Itraconazole] | 15.4 | -0.629 | -2.15 | -5.43 | 4.73 |
| CCOC(=O)O[C@]1(C(=O)COC(=O)CC)CC[C@H]2[C@@H]3CCC4=CC(=O)C=C[C@]4(C)[C@H]3[C@@H](O)C[C@@]21C [Prednicarbate] | 10.3 | 3.6 | -2.36 | -0.38 | -0.877 |
| CC1(C)O[C@@H]2C[C@H]3[C@@H]4C[C@H](F)C5=CC(=O)CC[C@]5(C)[C@H]4[C@@H](O)C[C@]3(C)[C@]2(C(=O)CO)O1 [Flurandrenolide] | 7.97 | 0.156 | 1.93 | 0.924 | 5.73 |
| Cc1ccsc1C(=CCCN1CCC[C@@H](C(=O)O)C1)c1sccc1C [Tiagabine (hydrochloride)] | 6.86 | 2.66 | 17.9 | 5.1 | -1.64 |
| COC(=O)[C@H]1[C@H]2C[C@@H]3c4[nH]c5cc(OC)ccc5c4CCN3C[C@H]2C[C@@H](OC(=O)c2cc(OC)c(OC)c(OC)c2)[C@@H]1OC [Reserpine] | 24.6 | -7.69 | 9.27 | -7.61 | -10.4 |
| O=C1CCc2cc(OCCCCc3nnnn3C3CCCCC3)ccc2N1 [Cilostazol] | 12.6 | 2.9 | 11.7 | -4.79 | 0.57 |
